Measured values as given in the supplement of paper PMC8975748.
Structures can show the parent of a compound that is named as a salt. ± gives the standard deviation of the averaged measurements.

What was measured:
[1] = system: Saccharomyces cerevisiae BY4741 SeMeCo community; assay: mean cell size (pixel area) (pixels); higher = larger cells; conditions: 10 µM; 24 h; SM minimal medium
Procedure, shortened: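 A fluorescent Saccharomyces cerevisiae BY4741 community carrying four plasmids was used, with each plasmid complementing one auxotrophy and bearing a fluorescent marker. An overnight preculture at OD600 = 1.0 was diluted to OD600 = 0.3, and 70 µl went into 384-well plates acoustically predosed with drug (final 10 µM) in SM medium for 24 h. After paraformaldehyde fixation, cells were imaged by automated confocal microscopy and analysed in Harmony, giving the mean cell pixel area per well. Each value is the average of 3 replicates. Same SeMeCo high-content imaging drug screen: Selleck FDA-approved drugs at 10 µM, 24 h in SM medium, 384-well plates, 3 replicates.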

[2] = system: Saccharomyces cerevisiae BY4741 SeMeCo community; assay: z-score of subpopulation abundance vs DMSO median, subpopulation auxotrophic for M; higher = larger share of this subpopulation than in DMSO controls; conditions: 10 µM; 24 h; SM minimal medium; subpopulation (auxotrophy): M
Procedure, shortened: (§1)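 Cells of a Saccharomyces cerevisiae BY4741 community, carrying four plasmids that each restored one auxotrophy and encoded a distinct fluorescent protein, were pre-grown overnight to OD600 1.0 and diluted to 0.3. A 70 µl volume was added to 384-well plates acoustically predosed with library drugs (10 µM final) and grown 24 h in minimal SM medium. After paraformaldehyde fixation, automated confocal microscopy was used, with single-auxotroph fluorescent strains for thresholds and autofluorescence correction. The abundance of each subpopulation was scored as a z-score against the vehicle-well median.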

[3] = system: Saccharomyces cerevisiae BY4741 SeMeCo community; assay: z-score of subpopulation abundance vs DMSO median, subpopulation auxotrophic for L; higher = larger share of this subpopulation than in DMSO controls; conditions: 10 µM; 24 h; SM minimal medium; subpopulation (auxotrophy): L
Procedure, shortened: as §1

[4] = system: Saccharomyces cerevisiae BY4741 SeMeCo community; assay: z-score of subpopulation abundance vs DMSO median, subpopulation auxotrophic for U; higher = larger share of this subpopulation than in DMSO controls; conditions: 10 µM; 24 h; SM minimal medium; subpopulation (auxotrophy): U
Procedure, shortened: as §1

[5] = system: Saccharomyces cerevisiae BY4741 SeMeCo community; assay: z-score of subpopulation abundance vs DMSO median, subpopulation auxotrophic for H; higher = larger share of this subpopulation than in DMSO controls; conditions: 10 µM; 24 h; SM minimal medium; subpopulation (auxotrophy): H
Procedure, shortened: as §1

[6] = system: Saccharomyces cerevisiae BY4741 SeMeCo community; assay: z-score of subpopulation abundance vs DMSO median, subpopulation auxotrophic for LU; higher = larger share of this subpopulation than in DMSO controls; conditions: 10 µM; 24 h; SM minimal medium; subpopulation (auxotrophy): LU
Procedure, shortened: as §1

[7] = system: Saccharomyces cerevisiae BY4741 SeMeCo community; assay: z-score of subpopulation abundance vs DMSO median, subpopulation auxotrophic for HM; higher = larger share of this subpopulation than in DMSO controls; conditions: 10 µM; 24 h; SM minimal medium; subpopulation (auxotrophy): HM
Procedure, shortened: as §1

[8] = system: Saccharomyces cerevisiae BY4741 SeMeCo community; assay: z-score of subpopulation abundance vs DMSO median, subpopulation auxotrophic for HU; higher = larger share of this subpopulation than in DMSO controls; conditions: 10 µM; 24 h; SM minimal medium; subpopulation (auxotrophy): HU
Procedure, shortened: as §1

[9] = system: Saccharomyces cerevisiae BY4741 SeMeCo community; assay: z-score of subpopulation abundance vs DMSO median, subpopulation auxotrophic for UM; higher = larger share of this subpopulation than in DMSO controls; conditions: 10 µM; 24 h; SM minimal medium; subpopulation (auxotrophy): UM
Procedure, shortened: as §1

[10] = system: Saccharomyces cerevisiae BY4741 SeMeCo community; assay: z-score of subpopulation abundance vs DMSO median, subpopulation auxotrophic for HL; higher = larger share of this subpopulation than in DMSO controls; conditions: 10 µM; 24 h; SM minimal medium; subpopulation (auxotrophy): HL
Procedure, shortened: as §1

[11] = system: Saccharomyces cerevisiae BY4741 SeMeCo community; assay: z-score of subpopulation abundance vs DMSO median, subpopulation auxotrophic for HLU; higher = larger share of this subpopulation than in DMSO controls; conditions: 10 µM; 24 h; SM minimal medium; subpopulation (auxotrophy): HLU
Procedure, shortened: as §1

[12] = system: Saccharomyces cerevisiae BY4741 SeMeCo community; assay: z-score of subpopulation abundance vs DMSO median, subpopulation auxotrophic for HLM; higher = larger share of this subpopulation than in DMSO controls; conditions: 10 µM; 24 h; SM minimal medium; subpopulation (auxotrophy): HLM
Procedure, shortened: as §1

[13] = system: Saccharomyces cerevisiae BY4741 SeMeCo community; assay: z-score of subpopulation abundance vs DMSO median, subpopulation auxotrophic for HUM; higher = larger share of this subpopulation than in DMSO controls; conditions: 10 µM; 24 h; SM minimal medium; subpopulation (auxotrophy): HUM
Procedure, shortened: as §1

[14] = system: Saccharomyces cerevisiae BY4741 SeMeCo community; assay: z-score of subpopulation abundance vs DMSO median, subpopulation auxotrophic for LUM; higher = larger share of this subpopulation than in DMSO controls; conditions: 10 µM; 24 h; SM minimal medium; subpopulation (auxotrophy): LUM
Procedure, shortened: as §1

[15] = system: Saccharomyces cerevisiae BY4741 SeMeCo community; assay: z-score of subpopulation abundance vs DMSO median, subpopulation auxotrophic for HLUM; higher = larger share of this subpopulation than in DMSO controls; conditions: 10 µM; 24 h; SM minimal medium; subpopulation (auxotrophy): HLUM
Procedure, shortened: as §1

[16] = system: Saccharomyces cerevisiae BY4741 SeMeCo community; assay: z-score of prototroph abundance vs DMSO median; higher = larger share of this subpopulation than in DMSO controls; conditions: 10 µM; 24 h; SM minimal medium; subpopulation (auxotrophy): Prototroph
Procedure, shortened: as §1

[17] = system: Saccharomyces cerevisiae BY4741 SeMeCo community; assay: z-score of subpopulation abundance vs DMSO median, subpopulation auxotrophic for LM; higher = larger share of this subpopulation than in DMSO controls; conditions: 10 µM; 24 h; SM minimal medium; subpopulation (auxotrophy): LM
Procedure, shortened: as §1

SMILES	mean cell size [1]	z-score of subpopulation abundance [2]	z-score of subpopulation abundance [3]	z-score of subpopulation abundance [4]	z-score of subpopulation abundance [5]	z-score of subpopulation abundance [6]	z-score of subpopulation abundance [7]	z-score of subpopulation abundance [8]	z-score of subpopulation abundance [9]	z-score of subpopulation abundance [10]	z-score of subpopulation abundance [11]	z-score of subpopulation abundance [12]	z-score of subpopulation abundance [13]	z-score of subpopulation abundance [14]	z-score of subpopulation abundance [15]	z-score of prototroph abundance [16]	z-score of subpopulation abundance [17]
COc1cccc2c1C(=O)c1c(O)c3c(c(O)c1C2=O)C[C@@](O)(C(=O)CO)C[C@@H]3O[C@H]1C[C@H](N)[C@@H](O)[C@H](C)O1 [Epirubicin HCl]	12.6 ± 0.2	-4.59	1.16	1.23	1.56	2.53	-3.22	3.44	-0.97	2.24	2.87	0.2	0.3	2.67	4.48	–	–
CC1=Nc2ccc(Cl)cc2S(=O)(=O)N1 [Diazoxide]	12.4 ± 0.1	-0.76	-0.67	0.16	–	-0.67	–	-0.17	-0.03	-0.72	-0.88	-1.55	-0.41	–	–	0.72	-1.03
CC[C@H]1OC(=O)[C@H](C)[C@@H](O[C@H]2C[C@@](C)(OC)[C@@H](O)[C@H](C)O2)[C@H](C)[C@@H](O[C@@H]2O[C@H](C)C[C@H](N(C)C)[C@H]2O)[C@](C)(O)C[C@@H](C)C(=O)[C@H](C)[C@H]2OC(=O)O[C@@]21C [Erythromycin Cyclocarbonate]	12.19 ± 0.065	-0.28	1.01	0.09	–	0.04	0.9	0.76	0.58	1.2	0.3	0.52	0.96	0.8	–	-1.17	–
C[C@]1(Cn2ccnn2)[C@H](C(=O)O)N2C(=O)C[C@H]2S1(=O)=O [Tazobactam]	12.4 ± 0.26	-0.32	-0.56	0.75	-1.1	0.66	–	0.31	0.66	-0.38	0.12	-0.56	-0.01	0.22	0.69	-0.17	–
COC(=O)C1=C(C#N)NC(C)=C(C(=O)OC(C)C)C1c1cccc([N+](=O)[O-])c1 (configuration not stated) [Nilvadipine]	12.6 ± 0.18	1.61	-0.93	-1.16	1.45	-1.37	1.37	-1.66	-0.73	–	-0.56	2.28	-0.21	-0.7	0.19	0.22	–
CC1=C(C(=O)O)N2C(=O)[C@@H](NC(=O)[C@H](N)c3ccc(O)cc3)[C@H]2SC1 [Cefadroxil hydrate]	12.1 ± 0.2	-0.99	-0.28	-0.62	0.01	-0.23	-0.79	-0.04	-0.45	-0.19	-0.42	-0.45	-0.39	-0.5	-0.33	0.8	–
COCCCN1CCC(NC(=O)c2cc(Cl)c(N)c3c2OCC3)CC1 [Prucalopride Succinate]	12.5 ± 0.32	0.77	-0.33	0.93	-0.29	0.16	–	–	1.44	–	1.78	1.1	1.42	0.31	2.43	-1.55	-0.18
